Bioassay records: PubChem, The Scripps Research Institute Molecular Screening Center
TTR transcr act = increases transthyretin transcription. activation, % at 16.7 µM. 1.3% of 92,000 active. SH-SY5Y TTR promoter Gaussia luciferase, luminescence; 100% = recombinant luciferase protein wells. AID 1117267;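 active = activation above the mean of all tested compounds plus 3 SD, cut at about 9.5% in these data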;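 note: cells exposed to compounds for one day before reading; 0% = median of all test compound wells on the plate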
TTR inh HuH7 = decreases TTR transcription in HuH7 cells in activator counter-screen | shares compounds with TTR transcr act | HuH7 TTR promoter-Gaussia luciferase reporter, luminescence | inhibition, % at 16.7 µM | 4% of 1,100 active | AID 1117279;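 active = average inhibition above the solvent-only control wells' mean plus 3 SD, cut at about 15% in these data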;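 note: 0% = cells with DMSO only and 100% = cells with inhibitor control FD; inhibitors lower well luminescence so higher value means more inhibition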
TTR up confirm = human TTR transcription activation, confirmation. SHSY5Y TTR promoter Gaussia luciferase, luminescence; 100% = purified Lucia enzyme wells, no cells. shares compounds with TTR transcr act. 1,100 tested, under 10 active. activation, % at 16.7 µM;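 active = mean activation above a set limit taken from the earlier primary screen, cut at about 11% in these data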;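 note: 0% = DMSO-treated cells and 100% = recombinant Lucia luciferase without cells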
* hit, by the source's call. The sample as a whole holds a higher share of hits than the screen did.

SMILES	TTR transcr act	others
CCCCOCCCNC(=O)C[C@H]1C(=O)N(Cc2ccc(OC)cc2)C2=CCCCC[C@@]21C(=O)OC	-0.3
COC(=O)[C@]12C[C@H](CC(=O)NCC3CCCCC3)C(=O)N(Cc3ccc4c(c3)OCO4)C1=C[C@H](C(C)C)O[C@@H]2C1CC1	1.2
CC(C)NC(=O)N(C)C[C@H]1Oc2cc(Br)ccc2S(=O)(=O)N([C@H](C)CO)C[C@H]1C	0.2
CCOc1ccc(S(=O)(=O)N2CCN(Cc3ccc4c(c3)OCO4)CC2)cc1OCC	-1.6
Cc1ccc([N+](=O)[O-])cc1NC(=O)CNC1CCCCC1	17.4*	TTR inh HuH7=-8.0;TTR up confirm=-0.4
S=c1[nH]nc(COc2ccccc2)n1/N=C/c1cccc(Br)c1	-0.8
CCOC(=O)Cn1c(=O)oc2cc(S(=O)(=O)N3CCc4ccccc43)ccc21	14.5*	TTR inh HuH7=-3.6;TTR up confirm=-0.4
COc1ccc(C(=O)CSc2ccc(-c3ccccc3)nn2)cc1	0.1
CCN(c1ccccc1)S(=O)(=O)c1ccc(Cl)nc1	19.3*	TTR inh HuH7=-4.3;TTR up confirm=1.3
COC(=O)[C@]12CCCCC=C1N(Cc1ccc(OC)cc1)C(=O)[C@@H]2CC(=O)NCc1cccc(C(F)(F)F)c1	1.0
CCOC(=O)N1CCN(C(=O)Cn2nc(C)c3sc4ccccc4c3c2=O)CC1	-1.5
CCC[C@H]1[C@@H](NC(=O)c2cccnc2)CC[C@@]23CCCN2C(=O)CCC[C@@H]13	1.9
CC(C)(C)c1cc(C(=O)Nc2ccc(F)cc2)n(Cc2ccc(F)cc2)n1	-1.7
CN(C)C=Nc1c(Br)cc(Br)c2nonc12	-0.8
Cc1ccc(S(=O)(=O)N(C)C)cc1NC(=O)c1cccs1	1.2
O=C(OCC#CCSc1nnc(-c2cccc(F)c2)o1)c1ccc(F)cc1	-0.6
Cc1cccc([C@@H]2[C@@H]3C(=O)N(Cc4ccccc4)C(=O)[C@@H]3[C@]3(Cc4ccccc4)C(=O)N(c4cccc(Cl)c4)C(=O)N23)c1	-1.5
C[C@H]1[C@@H](OC(=O)NC2CCCCC2)CC[C@@]23CCCN2C(=O)CCC[C@@H]13	0.7
Cc1ccc(S(=O)(=O)N2CCNC(=O)C2)c(C)c1	6.5
CCCNC(=O)Cn1c(-c2ccc(F)cc2)cc(C(=O)OCC)c1C	0.8
CCC[C@H]1[C@@H](NC(=O)C2CCCCC2)CC[C@@]23CCCN2C(=O)CCC[C@@H]13	0.8
C[C@@H](N)C(=O)Nc1ccc(Cl)cc1C(=O)c1ccc[nH]1	0.0
CN(C(=O)CSc1ncnc2c(-c3cccs3)nsc12)C1CCCCC1	1.1
Cc1cccc(Cl)c1-n1nnnc1C1(C)CSCC(=O)N1Cc1ccc(F)cc1 (stereo not drawn)	1.7
CCOC(=O)c1c(C)n(C)c2ccc(OCC(O)CNC(CC)CO)cc12 (stereo not drawn)	13.8*	TTR inh HuH7=-10.4;TTR up confirm=2.4
SMILES	TTR transcr act	others
CCCc1nc2cc(C)c(Br)c(C)n2c1CC1CCCCC1	-1.6
O=C(NCCCc1ccccc1)[C@H](Cc1c[nH]c2ccccc12)NC1(C(=O)NCCc2c[nH]c3ccccc23)CCC1	-2.4
O=C(OCc1cn(Cc2ccc(Cl)cc2)nn1)N1CCOCC1	0.5
CC(C)(C)c1ccc(-c2csc(N3CCC(C(N)=O)CC3)n2)cc1	1.6
O=C1CCC[C@H]2CC3(CC[C@]24CCCN14)OCCO3	0.3
CCOC(=O)[C@@]12CCC3=C1N(CCC3)C(=O)[C@H](CC(=O)NCC1CCCCC1)C2	2.3
CCOC(=O)Cn1c(=O)sc2ccccc21	17.3*	TTR inh HuH7=-3.9;TTR up confirm=0.1
Cc1noc(C)c1COc1ccc(C(=O)Nc2ccccn2)cc1	0.3
CSC1=NCCN1C(=O)C(C)Oc1ccccc1 (stereo not drawn)	-1.2
Cc1ccc(Cn2cc(COC(=O)N3CCCC3)nn2)cc1	0.4
CC(C)Oc1ccc(-c2csc(N3CCC(C(N)=O)CC3)n2)cc1	-1.9
CCC[C@H]1[C@@H](O)CC[C@@]23CCCN2C(=O)CCC[C@@H]13	0.1
O=C(OCc1cn(Cc2ccc(Cl)cc2)nn1)N1CCCC1	4.8
CCCCOc1ccc(C(=O)NC2CCCCN(Cc3ccccc3C)C2=O)cc1 (stereo not drawn)	-0.2
Cc1ccc(NC(=O)c2scc3c2CCCC3)cc1	22.0*	TTR inh HuH7=10.2;TTR up confirm=-1.8
C/C(=N\OC(=O)c1ccc(F)cc1)c1ccc(F)c(F)c1	-0.5
CCc1ccc(/C=C/C(=O)NC2=NCCS2)cc1	-0.8
COc1cccc(S(=O)(=O)N(C)C[C@@H]2OCc3cn(nn3)CCCC(=O)N([C@@H](C)CO)C[C@H]2C)c1	11.4*	TTR inh HuH7=-7.5;TTR up confirm=0.6
O=[N+]([O-])c1ccccc1OCc1nc(-c2cccs2)no1	11.8*	TTR inh HuH7=-9.2;TTR up confirm=0.5
C[C@H]1[C@@H](NC(=O)C2CCCCC2)CC[C@@]23CCCN2C(=O)CCC[C@@H]13	-1.2
C[C@H]1[C@@H](NC(=O)c2ccc(C(F)(F)F)cc2)CC[C@@]23CCCN2C(=O)CCC[C@@H]13	-0.2
